ALDH1A1 block = ALDH1A1 (human) enzyme inhibition; Purified ALDH1A1, NADH fluorescence, propionaldehyde substrate; Potency, µM (doses to about 75.3 µM), without a hit: top-dose activity, negative = inhibition, usual class: inhibitors; hit rate 7.3% among 220,000; active = well fitted inhibition curve with a large enough effect, not every such curve was filed as active; inconclusive = small, poorly fitted or top-dose-only effect, or another doubt; inactive = no such curve, though single readings can be large or run the other way;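 also: plate controls were no enzyme wells and a reference inhibitor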
Target sequence (P00352 whole entry, looked up): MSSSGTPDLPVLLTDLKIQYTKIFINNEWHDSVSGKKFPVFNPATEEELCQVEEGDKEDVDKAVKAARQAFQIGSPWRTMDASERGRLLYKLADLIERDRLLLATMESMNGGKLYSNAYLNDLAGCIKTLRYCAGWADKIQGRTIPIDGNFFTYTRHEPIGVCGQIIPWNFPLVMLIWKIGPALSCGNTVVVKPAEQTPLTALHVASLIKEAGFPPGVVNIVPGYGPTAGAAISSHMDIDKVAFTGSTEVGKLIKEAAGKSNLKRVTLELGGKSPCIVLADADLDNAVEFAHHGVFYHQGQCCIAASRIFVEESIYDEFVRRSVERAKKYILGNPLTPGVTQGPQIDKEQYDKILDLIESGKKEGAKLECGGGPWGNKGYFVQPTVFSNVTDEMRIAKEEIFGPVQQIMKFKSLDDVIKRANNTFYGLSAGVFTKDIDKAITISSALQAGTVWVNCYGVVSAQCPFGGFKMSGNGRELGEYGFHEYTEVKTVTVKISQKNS
VP16 counter = inhibits Gal4-VP16 luciferase reporter, ROR gamma counter-screen; Drosophila S2 Gal4-VP16 UAS-luciferase, luminescence, 20 h; Potency, µM (series often up to 53.6 µM), without a hit: at the top dose activity, negative = inhibition, most hits filed as inhibitors; hit rate 3.5% among 310,000;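 also: Gal4-VP16 expression switched on by copper sulfate through the metallothionein promoter; nearly all actives have a fitted effect of over 50% in size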
Sfp PPTase inh = blocks B. subtilis Sfp PPTase activity. Potency, µM, without a hit: largest response in the series, negative = inhibition, most hits filed as inhibitors. hit rate 3.5% among 310,000. Biochemical Sfp PPTase activity, qHTS;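 also: the enzyme is Sfp with the accession as filed and its product quenches rhodamine fluorescence; 0% = enzyme reaction without inhibitor and -100% = no enzyme wells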
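With Hepes-Na pH 7.6 buffer containing 10 mM MgCl2, Sfp (15 nM) modified BHQ-2-YbbR (12.5 uM) using rhodamine-CoA (5 uM). Two reads 30 minutes apart at 525/598 nm yielded each well's rate.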
RORgamma inh = inhibitors of mouse ROR gamma transcriptional activity | P51450 | Drosophila S2 Gal4-RORgamma UAS-luciferase reporter, 20 h | Potency, µM (doses to about 53.6 µM), for inactives: at the top dose activity change, negative = inhibition, usual class: inhibitors | hit rate 5.4% among 310,000 | AID 2551; also: nearly all actives have a fitted effect of over 60% in size
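Schneider cells (Drosophila), stable Gal4 DBD–ROR gamma + UAS-luc; 1 hr cmpd preincubation; Cu2+ induction 700 uM final; 20 hr ambient; luminescence.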
PLK1 PBD block = blocks phosphopeptide binding to human PLK1 polo-box domain; P53350; Plk1 PBD binding of FITC phosphopeptide, fluorescence polarization; Potency, µM, without a hit: max response, negative = inhibition, usual class: inhibitors; hit rate 2.8% among 360,000; AID 720504; also: series mostly up to about 57 µM; nearly all actives have a fitted effect of over 65% in size
The depositor's hits bear a star; ? = inconclusive; . = no result given; [ ] = remark or other dose. In the library only some 12% were active in any assay of this set; here they are far more common. Unless noted, calls follow the shape of the dose curve; as a rule, active = well fitted curve in the direction sought with a large enough effect; inconclusive = small, poorly fitted or top-dose-only effect, or another doubt; inactive = no such curve, though single readings can be large; an effect the other way counts as inactive or inconclusive. Unless noted, % is scaled to controls: 0 for no effect and ±100 for the full control effect; potency is read from the fitted curve at half-maximal effect.

SMILES | ALDH1A1 block | VP16 counter | Sfp PPTase inh | RORgamma inh | PLK1 PBD block
CC(=O)Nc1nc2ccccc2n1Cc1ccc(Cl)cc1 | . | 1.6µM* | 8% | 1.1µM* | ?
Cc1ccccc1NC1=C/C(=N\S(=O)(=O)c2cccs2)c2ccccc2C1=O | ? | 5.6µM* | -18% | 4µM* | 19µM*
C[C@H]1Cc2c(COc3ccccc3)nc3c(c2CO1)CN(C(=O)c1ccco1)CC3 | 2%[13.5 µM] | . | 7% | . | .
CC1=CC(C)(C)n2c(O)c(C3=NC(=S)NC3=O)c3cc(OC(=O)c4cccc5ccccc45)cc1c32 | ? | -10% | -18% | 8% | -7%
COC(=O)N1CCCCC1c1cc(C(=O)Nc2cccc3c2CCCC3)no1 (stereo unspecified) | . | . | . | . | 4%
Cc1ccccc1NC(=O)CCN1C(=O)c2ccccc2C1=O | . | . | 18% | . | -9%
C/C(=N\NC(=O)c1ccc(Cl)c(Cl)c1)c1ccc(Br)s1 | -10% | 0.63µM* | 1% | 0.63µM* | 4%
Cc1ccsc1/C=N/n1c(-c2ccco2)n[nH]c1=S | 14µM* | -23% | -14% | -71% | -23%
Cc1cccc(C(=O)NC(=S)N2CCN(C)CC2)c1 | 12% | 8.9µM* | -29% | 1.3µM* | -2%
O=C(Oc1ccc(-c2csnn2)cc1)c1cccs1 | 3% | 3% | 15% | 14% | 3%
O=S(=O)(c1cnc(Cl)c(Br)c1)N1CCCCCC1 | 8.9µM* | -10% | 16% | -6% | -4%
O=[N+]([O-])c1ccc(O)c(/C=N/Nc2ccccn2)c1 | -3% | 11µM* | 8% | 10µM* | -4%
Cc1ccc(S(=O)(=O)SCCCSS(=O)(=O)c2ccc(C)cc2)cc1 | . | . | . | . | 2.4µM*
C=C(C)CN(CC)C(=O)CSc1nc2ncc(Cl)cc2[nH]1 | 25µM* | 11% | 4% | ? | -26%
C=CCOC(=O)C1=C[C@@H](C2CCCCC2)C[C@@H](OCc2ccc(CO)cc2)O1 | 1µM* | 3% | 7% | 0% | -14%
COc1ccc(NC(=O)CSc2cn[nH]n2)c(OC)c1 | . | 0% | 18% | -28% | -18%
Cc1ccc(C(=O)Nc2nc(=O)n(C(=O)c3ccccc3Cl)s2)cc1 | ? | -2% | -14% | 4% | ?
CC1CCC/C(=C\Nc2ccc(C(=O)O)cc2)C1=O (stereo unspecified) | 14µM* | ? | -6% | ? | -8%
CCCn1c(/N=C/c2ccc3c(c2)OCO3)nc2ccccc21 | 14µM* | -2% | 8% | -5% | -10%
Cc1cccc(-n2cnc(C(=O)N3CCN(C)CC3)c2)n1 | 9% | -22%[10 µM] | -2% | 3% | -8%
CC1Sc2ccc(C(=O)O)cc2NC1=O (stereo unspecified) | 3% | -2% | 3% | -36% | -7%
COc1ccc(CSc2nncn2N)cc1[N+](=O)[O-] | ? | -16% | -28% | 13% | -2%
Cc1ccc(C(=O)NCCN2C3=NC[C@H](Cc4ccc(O)cc4)N3C[C@H]2Cc2ccc(O)cc2)cc1Br | . | -22% | -25% | -6% | 3%
C/C(=N\NC(=O)c1nnn(-c2nonc2N)c1CN1CCc2ccccc21)c1ccccc1O | . | 4.5µM* | 12% | 2.2µM* | 1%
CC(OC(=O)CCNS(=O)(=O)c1ccc(Cl)cc1)C(=O)N(C)Cc1ccccc1 (stereo unspecified) | . | . | . | . | -1%
Cc1ccc(NC(=O)CSc2nnc(CSc3nc(C)cc(C)n3)n2Cc2ccco2)c(C)c1 | -1% | . | ? | 8%[0.365 µM] | -8%
O=C(Nc1ccc([N+](=O)[O-])cc1)C(=O)Nc1cccc(C(=O)O)c1 | 4% | 1µM* | 6% | 0.35µM* | -2%
COc1ccc(NC(=O)CN(c2ccc(C)cc2)S(=O)(=O)c2c(C)nn(C)c2C)cc1OC | 2% | ? | 19% | 16µM* | 1%
CSc1cccc(NC(=O)/C=C/c2ccccc2)c1 | -3% | 1% | 15% | ? | 0%
COC(=O)C[C@H]1C[C@H]2c3cc(NC(=O)C4CCC4)ccc3O[C@H]2[C@H](CO)O1 | . | . | . | . | -5%
